In PubChem BioAssay one finds composite z-score, z-score and composite Z-score data, which are given here for five molecules.

Calls of active or inactive are those of the source.

Assay [1] deals with Human papillomavirus type 1a protein E7 (residues 44-93). The assay can be described thus: HPV1a E7 fragment binders on microarrays, primary screen, biochemical, small-molecule microarray, residues 44-93, 635 nm fluorescence (AID 1108).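 Also: E7 fragment applied at 1 µg/mL in TBST for 1 h at 4 C; score combines spot fluorescence with its signal to noise ratio.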 The note with it: small-molecule microarray binding, fluorescence 635 nm; higher = more signal.
Assay [2] is described as follows: modulators of HCV replicon luciferase signal, primary screen, HCV replication inhibitor project, Huh7 cells, luciferase reporter (AID 1109).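 Also: huh7 hepatoma cells harbouring a luciferase neomycin HCV replicon reporter; luciferase luminescence as measure of HCV replicon replication; test concentration not given here.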 The following applies: 48 h, higher = more signal. On the technique in general: A replicon is a self-replicating genome or part of one, used to study replication in cells.
In assay [3] the target is Left-right determination factor 2 (Homo sapiens) (UniProt O00292). The assay can be described thus: LEFTY2 binders on small-molecule microarrays, primary screen, biochemical, small-molecule microarray, 635 nm fluorescence scan (AID 1110). The note with it: LEFTY2 binding, higher = more signal.
Chain of Left-right determination factor 2 (Homo sapiens) (O00292 whole entry, looked up): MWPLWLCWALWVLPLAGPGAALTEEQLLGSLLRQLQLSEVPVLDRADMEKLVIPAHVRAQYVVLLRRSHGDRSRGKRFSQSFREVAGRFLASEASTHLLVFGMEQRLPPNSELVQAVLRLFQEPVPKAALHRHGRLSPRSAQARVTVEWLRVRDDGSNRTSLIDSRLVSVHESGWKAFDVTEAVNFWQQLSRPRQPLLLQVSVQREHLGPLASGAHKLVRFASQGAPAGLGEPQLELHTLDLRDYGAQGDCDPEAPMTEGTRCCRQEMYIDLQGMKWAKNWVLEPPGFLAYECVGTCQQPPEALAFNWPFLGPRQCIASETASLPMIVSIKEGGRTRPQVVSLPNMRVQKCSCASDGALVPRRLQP
Assay [4] addresses Calmodulin-1 (Homo sapiens) (UniProt P0DP23). The assay is described as follows: CALM1 binders on microarrays, EGTA buffer, profiling panel, biochemical, small-molecule microarray, Cy5-labelled CALM1 (AID 1111).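 Also: labelled calmodulin applied in Tris saline Tween buffer holding calcium plus EGTA and DTT.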 The following applies: Cy5-CALM1 binding fluorescence, higher = more signal.
The target is the same in assay [5]. The assay can be described thus: calcium-bound CALM1 binders on microarrays, profiling panel, artefact control for SMM control-protein annotation, biochemical, small-molecule microarray, Cy5-labelled CALM1, plus calcium (AID 1112).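 Also: score merges spot fluorescence with signal to noise from triplicate slides.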 The note with it: Cy5-CALM1 binding fluorescence, higher = more signal.
A short description of assay [6]: small-molecule microarray binders of probe aWnt5a, primary screen, biochemical, biotinylated probe, 635/667 nm fluorescence (AID 1113).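 Also: score merges 667 nm fluorescence intensity with signal-to-noise per printed feature.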 The note with it: higher = more signal.
The nature of assay [7]: small-molecule microarray binders of probe aShh, primary screen, biochemical, biotinylated probe, 635/667 nm fluorescence (AID 1114).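 Also: probe is biotin-labelled aShh protein from a stem cell growth factor screen; measures binding of labelled protein to compounds printed on the slide; score merges feature fluorescence at 667 nm with signal-to-noise.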 The following applies: higher = more signal.
Assay [8] in a line: small-molecule microarray binders of probe aNog, primary screen, biochemical, biotinylated probe, 635/667 nm fluorescence (AID 1115).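 Also: probe is biotinylated aNog protein used at 0.15 µg/mL for 1 h at 4 C; z-score combines 667 nm fluorescence of each spot with its signal to noise.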 The following applies: higher = more signal.
For assay [9], the target named is Torsin-1A-interacting protein 1 (Homo sapiens) (UniProt Q5JTV8). The assay is described as follows: LAP1 binders from COS7 cell lysate, primary screen, small-molecule microarray, 635/667 nm fluorescence (AID 1116). The note with it: COS7-hLAP1 lysate binding, 635 nm fluorescence, higher = more signal.
Chain of Torsin-1A-interacting protein 1 (Homo sapiens) (Q5JTV8 whole entry, looked up): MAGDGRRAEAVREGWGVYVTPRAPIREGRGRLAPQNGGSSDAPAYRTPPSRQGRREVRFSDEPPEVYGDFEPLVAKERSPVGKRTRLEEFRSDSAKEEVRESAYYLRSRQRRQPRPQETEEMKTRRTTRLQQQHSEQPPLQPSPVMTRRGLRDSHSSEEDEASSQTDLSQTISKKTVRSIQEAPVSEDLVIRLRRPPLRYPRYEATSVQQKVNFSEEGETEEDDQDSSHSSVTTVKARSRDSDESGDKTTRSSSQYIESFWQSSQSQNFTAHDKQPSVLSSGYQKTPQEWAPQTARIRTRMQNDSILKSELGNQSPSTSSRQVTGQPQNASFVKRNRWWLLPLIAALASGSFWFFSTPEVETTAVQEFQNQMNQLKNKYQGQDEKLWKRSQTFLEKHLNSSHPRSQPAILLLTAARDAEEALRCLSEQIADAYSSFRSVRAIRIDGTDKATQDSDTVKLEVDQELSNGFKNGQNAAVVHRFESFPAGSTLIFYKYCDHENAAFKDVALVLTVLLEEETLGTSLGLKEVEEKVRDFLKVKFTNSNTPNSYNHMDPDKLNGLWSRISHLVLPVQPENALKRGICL
Assay [10] has as its target Alpha-bungarotoxin (Bungarus multicinctus) (UniProt P60615). The assay is described as follows: alpha-bungarotoxin binders on microarray, profiling panel, artefact control for SMM control protein annotation, biochemical, small-molecule microarray, Alexa647 label, 635/667 nm fluorescence (AID 1117). The following applies: alpha-BTX-A647 binding fluorescence, higher = more signal.

For another assay, the target named is Albumin (Bos taurus) (UniProt P02769). The assay is described as follows: bovine serum albumin binders on microarray, profiling panel, artefact control for SMM control protein annotation, biochemical, small-molecule microarray, Alexa647 label, 635/667 nm fluorescence (AID 1118).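 Also: score merges 667 nm emission intensity and signal-to-noise per printed compound spot.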 The note with it: BSA-A647 binding, fluorescence 635 nm, higher = more signal.
Chain of Albumin (Bos taurus) (P02769 whole entry, looked up): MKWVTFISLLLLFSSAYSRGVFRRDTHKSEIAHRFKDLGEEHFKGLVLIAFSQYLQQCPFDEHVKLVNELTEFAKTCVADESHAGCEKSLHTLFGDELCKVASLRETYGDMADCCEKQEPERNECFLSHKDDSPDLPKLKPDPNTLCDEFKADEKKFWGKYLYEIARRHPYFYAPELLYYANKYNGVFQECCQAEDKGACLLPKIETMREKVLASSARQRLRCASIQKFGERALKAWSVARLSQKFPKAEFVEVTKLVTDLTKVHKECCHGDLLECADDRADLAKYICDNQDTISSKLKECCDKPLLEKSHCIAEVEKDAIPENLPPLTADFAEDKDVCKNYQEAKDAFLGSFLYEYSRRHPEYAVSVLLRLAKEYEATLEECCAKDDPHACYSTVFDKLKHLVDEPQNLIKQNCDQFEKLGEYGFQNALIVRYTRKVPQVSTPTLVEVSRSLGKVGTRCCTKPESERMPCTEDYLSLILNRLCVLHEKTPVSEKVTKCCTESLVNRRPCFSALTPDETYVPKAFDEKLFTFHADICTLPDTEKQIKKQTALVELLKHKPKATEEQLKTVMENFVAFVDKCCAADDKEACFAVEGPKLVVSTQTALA
Assay [11] in a line: small-molecule microarray binders of probe aXIP, primary screen, biochemical, NeuroSMM set, 635/667 nm fluorescence (AID 1119).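 Also: probe is the protein aXip251-270 applied at 1 µg/mL to compound-printed slides; binding of probe to printed compounds measured as 667 nm fluorescence plus signal to noise.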 The following applies: higher = more signal, called active from +8 up or from −8 down.
The nature of assay [12]: small-molecule binders of probe aNOTCH3, primary screen, biochemical, small-molecule microarray, 635/667 nm fluorescence (AID 1120).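 Also: probe is a biotin-tagged antibody raised against NOTCH3 rather than NOTCH3 protein; score merges spot fluorescence near 667 nm with spot signal to noise.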 The note with it: higher = more signal.
Assay [13] in a line: small-molecule binders of probe aNOTCH2, primary screen, biochemical, small-molecule microarray, 635/667 nm fluorescence (AID 1121).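 Also: score merges feature fluorescence read at 667 nm with its signal to noise.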 The note with it: higher = more signal.
Assay [14] addresses Carbonic anhydrase 2 (Homo sapiens) (UniProt P00918). The assay can be described thus: CAII small-molecule binders, profiling panel, biochemical, small-molecule microarray, Alexa647-labelled CAII (AID 1122). The following applies: CAII-A647 binding fluorescence, higher = more signal.
Assay [15] in a line: COS7 lysate on small-molecule microarray, probe aHis, 635 nm (AID 1123).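 Also: z-score combines 667nm fluorescence intensity with signal-to-noise per printed compound spot.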 The following applies: COS7 cell lysate, fluorescence, higher = more signal.
Assay [16] in a line: compound binding in COS7 lysate, probe aLAP1, primary screen, cell lysate, small-molecule microarray (AID 1124).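 Also: lysate comes from COS7 cells expressing LAP1 and is applied at 0.3 µg/mL; score merges spot fluorescence near 667 nm with signal-to-noise over triplicate slides.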 The following applies: probe aLAP1, fluorescence, higher = more signal.
A further assay relates to Sam68 (KHDRBS1). The assay is described as follows: Sam68 small-molecule binders, primary screen, biochemical, small-molecule microarray, 635 nm fluorescence (AID 1125).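 Also: score merges 667 nm channel intensity with signal to noise over triplicate slides.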 The following applies: small-molecule microarray binding, higher = more signal.
The test system of assay [17] is Chordin-like protein 2 (CHRDL2). The assay can be described thus: CHRDL2 small-molecule binders, primary screen, biochemical, small-molecule microarray, 635 nm fluorescence (AID 1126).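 Also: printed compound slides probed with Chrdl2 protein at 4 µg/mL for 1 h at 4 C; score merges 667 nm emission intensity with signal to noise over three replicate slides.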 The following applies: small-molecule microarray binding, fluorescence 635 nm; higher = more signal.
Assay [18] has as its target Concanavalin-A (Canavalia ensiformis) (UniProt P02866). The assay is described as follows: ConA small-molecule binders, primary screen, artefact control for SMM control protein annotation, biochemical, small-molecule microarray, Alexa647 label, 635 nm (AID 1127).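 Also: z combines 667 nm emission intensity with signal-to-noise across three replicate slides.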 The following applies: ConA-A647 binding fluorescence, higher = more signal.

Chain of Alpha-bungarotoxin (Bungarus multicinctus) (P60615 whole entry, looked up): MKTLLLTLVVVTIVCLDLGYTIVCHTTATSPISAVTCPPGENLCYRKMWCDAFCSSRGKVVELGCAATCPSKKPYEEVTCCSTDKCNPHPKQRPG
Chain of Concanavalin-A (Canavalia ensiformis) (P02866 whole entry, looked up): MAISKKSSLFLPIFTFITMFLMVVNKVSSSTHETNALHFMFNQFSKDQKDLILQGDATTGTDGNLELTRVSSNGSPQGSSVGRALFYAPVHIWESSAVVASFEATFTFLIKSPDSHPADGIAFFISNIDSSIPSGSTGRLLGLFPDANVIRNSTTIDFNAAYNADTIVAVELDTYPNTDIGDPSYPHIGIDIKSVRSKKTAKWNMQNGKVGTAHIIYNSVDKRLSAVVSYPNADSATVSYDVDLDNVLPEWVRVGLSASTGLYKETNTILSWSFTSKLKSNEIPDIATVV

For `CN1C=C(C(=O)OCCS(C)(=O)=O)C(C(=O)OCCS(C)(=O)=O)=CC(c2ccc(CO)cc2)=CC1c1cccs1` (stereo not given), the composite z-score in assay [1] was 0.229; in [3] it was 0.0843; in [4], -0.165; in assay [5] it was -0.388; in [6], -0.0405; in assay [7], 0.0062. The composite z-score in assay [8] was 0.304; in assay [9], 1.46; in assay [10], 0.821; in the assay with Albumin (Bos taurus) it was 0.232; in assay [12], 0.0026; in assay [13], -0.0936. The composite z-score in assay [14] came to 0.812; in [15], 0.848; in assay [16] it was 0.279; in the assay with Sam68 (KHDRBS1), 0.645; in assay [17] it was 0.318; in [18], 0.64. For the same molecule, in [2], the z-score was 0.19. Moreover, the composite Z-score in assay [11] is 0.142 (inactive).

For `C=CCC(OC(C)=O)[C@@H]1[C@@H](N(Cc2ccc(-c3cccc(C(F)(F)F)c3)o2)C(=O)c2ccc(C)cc2)c2cc(OCCCO)ccc2N1C(=O)Cc1ccc(OC)cc1` (stereo not given in full), the composite z-score in [1] is -0.918; in [3] it was -0.115; in assay [4], -0.697; in [5], -1.06; in [6] it was 0.0327; in assay [7], -0.439. Moreover, the composite z-score was -0.565 in assay [8]; 0.163 in assay [9]; -0.056 in assay [10]; -0.356 in the assay with Albumin (Bos taurus); -0.0311 in [12]; -0.194 in assay [13]. Moreover, the composite z-score is -0.26 in [14]; -0.333 in assay [15]; -0.27 in assay [16]; -0.367 with Sam68 (KHDRBS1); 0.186 in assay [17]; 0.0203 in assay [18]. The z-score in assay [2] was -0.466. The composite Z-score in assay [11] is 0.899 (inactive).

For the molecule `O=C1[C@@H]2[C@@H](CC(COc3ccccc3)=C3[C@@H](CCc4ccccc4)OB(O)C[C@@H]32)C(=O)N1Cc1ccccc1`, the composite z-score in assay [1] is -0.458; in assay [3] it was 0.222; in assay [4], 0.0454; in assay [5], 0.171; in assay [6] it was -0.124; in assay [7] it was -0.0011. The composite z-score in assay [8] was -0.465; in [9], -0.0169; in assay [10], -0.0025; with Albumin (Bos taurus), -0.0421; in assay [12], 0.0242; in assay [13], -0.13. Further, the composite z-score in [14] is 0.413; in [15], 0.782; in assay [16], 0.111; with Sam68 (KHDRBS1), -0.258; in [17] it was 0.139; in assay [18], 0.0019. In assay [2], the z-score is -1.36. Also, the composite Z-score in assay [11] was 0.196 (inactive).

`O=C1c2ccccc2[C@](Cc2ccccc2I)(C(=O)NC2CC2)[C@H](c2ccc(CO)cc2)N1Cc1ccccc1C(F)(F)F`: the composite z-score in assay [1] is 1.45; in assay [3] it was -1.16; in assay [4], 0.463; in assay [5], -0.541; in assay [6] it was -0.0735; in assay [7], -0.147. Also, the composite z-score was -0.484 in [8]; 0.103 in assay [9]; 0.968 in assay [10]; 0.502 with Albumin (Bos taurus); 0.134 in assay [12]; -0.0986 in [13]. Further, the composite z-score in [14] is 0.66; in assay [15], 1.88; in assay [16] it was 0.43; in the assay on Sam68 (KHDRBS1) it was 0.456; in assay [17] it was -0.941; in assay [18] it was 0.847. Also, the z-score in assay [2] is -2.2. The composite Z-score in assay [11] is 0.0029 (inactive).

As for `COCCOC(=O)N1C(=O)[C@@]2(c3cc(C#CC4(O)CCCCCC4)ccc31)[C@H](C(=O)N1CCN(c3ncccn3)CC1)[C@H]1C(=O)O[C@H](c3ccccc3)[C@H](c3ccccc3)N1[C@@H]2c1ccccc1OCCO`, the composite z-score was 1.37 in [1]; 1.2 in [3]; 0.348 in assay [4]; 0.0618 in assay [5]; -0.184 in assay [6]; 0.116 in assay [7]. Moreover, the composite z-score in [8] is -0.263; in assay [9] it was 0.334; in assay [10], 0.684; in the assay with Albumin (Bos taurus), -0.22; in [12], 0.22; in [13], -0.0826. The composite z-score in assay [14] is 0.384; in assay [15], 0.506; in [16], -0.176; in the assay with Sam68 (KHDRBS1) it was 1.26; in assay [17], 0.902; in assay [18] it was 1.13. Besides, the z-score in [2] was -2.22. In addition, in [11], the composite Z-score is 0.572 (inactive).
